Measurements: ChEMBL document CHEMBL3988442, “University of Dundee, Small-Polar-MMV Screening Library” (2021)
For some of these results: Results with a measured potency or affinity are listed apart.

What was measured:
Set-up in all cases: scale not given: direction of the effect not stated beside the values
[1] = molecular target: Protein translocase subunit SecA (Escherichia coli (strain K12)) (UniProt P10408); experiment: Assay to Identify E. coli SecA ATPase Inhibitors; type: functional; conditions: 30 µM
[2] = molecular target: T1, Ubiquitin-activating enzyme e1, putative (Leishmania donovani (strain BPK282A1)) (UniProt E9BSI1); experiment: Leishmania donovani Ubiquitin Activating Enzyme (LdE1); type: functional; conditions: 30 µM
T1 sequence (whole entry): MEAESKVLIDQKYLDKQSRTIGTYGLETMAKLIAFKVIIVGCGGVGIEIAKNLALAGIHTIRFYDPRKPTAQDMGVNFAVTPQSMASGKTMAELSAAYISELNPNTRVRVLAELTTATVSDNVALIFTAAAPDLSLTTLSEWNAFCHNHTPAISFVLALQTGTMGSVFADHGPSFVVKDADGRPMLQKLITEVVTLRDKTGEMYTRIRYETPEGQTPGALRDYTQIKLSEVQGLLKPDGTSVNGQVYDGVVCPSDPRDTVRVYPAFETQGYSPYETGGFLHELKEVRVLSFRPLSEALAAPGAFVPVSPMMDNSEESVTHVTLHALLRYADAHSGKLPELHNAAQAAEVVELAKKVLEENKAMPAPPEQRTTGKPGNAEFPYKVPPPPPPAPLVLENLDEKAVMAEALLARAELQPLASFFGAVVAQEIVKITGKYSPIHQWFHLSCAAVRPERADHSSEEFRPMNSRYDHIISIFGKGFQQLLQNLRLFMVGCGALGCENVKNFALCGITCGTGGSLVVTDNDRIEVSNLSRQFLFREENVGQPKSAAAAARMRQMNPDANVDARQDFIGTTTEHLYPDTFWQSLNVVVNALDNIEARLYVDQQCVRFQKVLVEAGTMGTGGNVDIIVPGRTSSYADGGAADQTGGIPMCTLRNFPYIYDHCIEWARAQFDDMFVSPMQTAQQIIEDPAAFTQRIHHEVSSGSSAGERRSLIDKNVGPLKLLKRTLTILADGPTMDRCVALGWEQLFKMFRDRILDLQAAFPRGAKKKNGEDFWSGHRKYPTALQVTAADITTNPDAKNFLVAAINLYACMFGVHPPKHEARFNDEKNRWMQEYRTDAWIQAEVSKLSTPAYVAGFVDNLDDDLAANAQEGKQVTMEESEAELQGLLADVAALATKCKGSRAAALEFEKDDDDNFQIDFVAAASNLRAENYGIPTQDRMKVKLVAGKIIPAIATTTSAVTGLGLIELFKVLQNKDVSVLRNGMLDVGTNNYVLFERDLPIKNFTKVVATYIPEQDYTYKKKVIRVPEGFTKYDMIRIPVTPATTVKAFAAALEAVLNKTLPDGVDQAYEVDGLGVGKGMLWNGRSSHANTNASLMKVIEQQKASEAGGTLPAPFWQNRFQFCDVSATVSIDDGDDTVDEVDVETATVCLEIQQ

[3] = molecular target: AMP-activated protein kinase, AMPK (Homo sapiens) (UniProt P54646+O43741+P54619+Q9UGJ0+Q9Y478+Q13131+Q9UGI9); experiment: AMP-dependent Kinase enzyme assay. An in vitro enzyme assay that detects ADP turnover that is directly proportional to AMPK activity. This uses naive AMPK that is activated during the assay with MK-8722; type: functional; conditions: 30 µM
[4] = molecular target: Sialic acid-binding Ig-like lectin 9 (Homo sapiens) (UniProt Q9Y336); experiment: Hs-Siglec9 ALPHAscreen SOP 20170721; conditions: 10 µM
Trypanosoma cruzi = experiment: Trypanosoma cruzi phosphomannomutase and mannose-1-phosphate guanylyltransferase assay; type: functional; conditions: 10 µM
[5] = molecular target: T2, Arginase-2, mitochondrial (Homo sapiens) (UniProt P78540); experiment: in vitro enzyme assay to detect the production of urea directly proportional to the activity of Arginase II; type: functional; conditions: 33.3 µM; also: in the data most compounds retested in dose-response had high values
T2 sequence (whole entry): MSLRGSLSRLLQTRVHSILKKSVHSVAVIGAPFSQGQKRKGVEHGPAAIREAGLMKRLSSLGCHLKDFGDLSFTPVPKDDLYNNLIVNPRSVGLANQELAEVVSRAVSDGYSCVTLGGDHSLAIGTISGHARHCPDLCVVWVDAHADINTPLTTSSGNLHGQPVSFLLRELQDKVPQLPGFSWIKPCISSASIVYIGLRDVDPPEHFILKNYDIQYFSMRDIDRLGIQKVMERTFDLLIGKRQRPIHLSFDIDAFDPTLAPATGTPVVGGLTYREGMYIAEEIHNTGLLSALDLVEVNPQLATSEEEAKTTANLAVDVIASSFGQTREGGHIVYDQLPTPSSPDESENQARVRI

[6] = molecular target: T3, Proteasome subunit beta (Trypanosoma cruzi) (UniProt O96673); experiment: Trypanosoma cruzi proteasome chymotrypsin-like activity (TcProtChymo) assay.; also: in the data most compounds retested in dose-response had high values; type: functional; conditions: 9.37 µM
T3 sequence (whole entry): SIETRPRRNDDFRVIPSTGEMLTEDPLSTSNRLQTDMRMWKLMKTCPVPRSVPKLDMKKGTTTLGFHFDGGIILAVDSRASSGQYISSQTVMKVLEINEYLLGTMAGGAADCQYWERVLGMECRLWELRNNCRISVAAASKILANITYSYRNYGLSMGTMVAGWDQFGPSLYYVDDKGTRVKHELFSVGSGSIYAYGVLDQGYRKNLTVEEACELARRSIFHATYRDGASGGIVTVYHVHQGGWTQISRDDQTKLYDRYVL

Homo sapiens = species: Homo sapiens; experiment: To identify inhibition of the IFN signalling (Jak-Stat) pathway via expression of an eGFP reporter gene under the control of an IFN-stimulated response element (ISRE) containing MxA promoter.; type: functional; conditions: 30 µM
[7] = molecular target: T4, Tyrosyl-tRNA synthetase, putative (Trypanosoma cruzi (strain CL Brener)) (UniProt Q4DSP6); experiment: Trypanosoma cruzi tyrosyl tRNA synthetase (TcYRS) _High Tyrosine SOP; type: functional; conditions: 30 µM; also: in the data most compounds retested in dose-response had high values
T4 sequence (whole entry): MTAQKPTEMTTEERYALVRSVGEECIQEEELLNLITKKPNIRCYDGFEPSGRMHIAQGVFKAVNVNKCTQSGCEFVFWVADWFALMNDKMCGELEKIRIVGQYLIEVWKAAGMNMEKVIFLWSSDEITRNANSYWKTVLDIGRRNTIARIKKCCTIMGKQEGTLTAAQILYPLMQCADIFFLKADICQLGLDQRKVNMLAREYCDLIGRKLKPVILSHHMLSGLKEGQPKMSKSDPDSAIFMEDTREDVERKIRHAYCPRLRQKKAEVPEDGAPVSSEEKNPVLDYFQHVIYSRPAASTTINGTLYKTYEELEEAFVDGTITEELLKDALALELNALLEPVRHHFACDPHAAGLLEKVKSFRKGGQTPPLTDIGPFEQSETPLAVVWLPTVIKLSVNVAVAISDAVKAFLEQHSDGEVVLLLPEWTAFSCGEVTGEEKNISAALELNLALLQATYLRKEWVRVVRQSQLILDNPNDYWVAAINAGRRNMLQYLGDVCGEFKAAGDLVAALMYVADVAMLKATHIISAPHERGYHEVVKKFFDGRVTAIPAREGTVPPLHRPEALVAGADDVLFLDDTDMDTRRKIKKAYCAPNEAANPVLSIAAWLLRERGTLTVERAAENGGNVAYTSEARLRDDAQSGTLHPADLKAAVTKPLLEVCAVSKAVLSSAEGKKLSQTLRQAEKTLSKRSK

[8] = molecular target: T4, Tyrosyl-tRNA synthetase, putative (Trypanosoma cruzi (strain CL Brener)); experiment: Trypanosoma cruzi tyrosyl tRNA synthetase (TcYRS) SOP; type: functional; conditions: 30 µM
[9] = molecular target: Chromo domain-containing protein 1 (Saccharomyces cerevisiae (strain ATCC 204508 / S288c) (Baker's yeast)) (UniProt P32657); experiment: ScCHD-1 Enzyme Inhibition Assay; type: functional; conditions: 30 µM; also: in the data most compounds retested in dose-response had high values
Sequence of Chromo domain-containing protein 1 (Saccharomyces cerevisiae (strain ATCC 204508 / S288c) (Baker's yeast)) (P32657 whole entry, the tested form may be a part): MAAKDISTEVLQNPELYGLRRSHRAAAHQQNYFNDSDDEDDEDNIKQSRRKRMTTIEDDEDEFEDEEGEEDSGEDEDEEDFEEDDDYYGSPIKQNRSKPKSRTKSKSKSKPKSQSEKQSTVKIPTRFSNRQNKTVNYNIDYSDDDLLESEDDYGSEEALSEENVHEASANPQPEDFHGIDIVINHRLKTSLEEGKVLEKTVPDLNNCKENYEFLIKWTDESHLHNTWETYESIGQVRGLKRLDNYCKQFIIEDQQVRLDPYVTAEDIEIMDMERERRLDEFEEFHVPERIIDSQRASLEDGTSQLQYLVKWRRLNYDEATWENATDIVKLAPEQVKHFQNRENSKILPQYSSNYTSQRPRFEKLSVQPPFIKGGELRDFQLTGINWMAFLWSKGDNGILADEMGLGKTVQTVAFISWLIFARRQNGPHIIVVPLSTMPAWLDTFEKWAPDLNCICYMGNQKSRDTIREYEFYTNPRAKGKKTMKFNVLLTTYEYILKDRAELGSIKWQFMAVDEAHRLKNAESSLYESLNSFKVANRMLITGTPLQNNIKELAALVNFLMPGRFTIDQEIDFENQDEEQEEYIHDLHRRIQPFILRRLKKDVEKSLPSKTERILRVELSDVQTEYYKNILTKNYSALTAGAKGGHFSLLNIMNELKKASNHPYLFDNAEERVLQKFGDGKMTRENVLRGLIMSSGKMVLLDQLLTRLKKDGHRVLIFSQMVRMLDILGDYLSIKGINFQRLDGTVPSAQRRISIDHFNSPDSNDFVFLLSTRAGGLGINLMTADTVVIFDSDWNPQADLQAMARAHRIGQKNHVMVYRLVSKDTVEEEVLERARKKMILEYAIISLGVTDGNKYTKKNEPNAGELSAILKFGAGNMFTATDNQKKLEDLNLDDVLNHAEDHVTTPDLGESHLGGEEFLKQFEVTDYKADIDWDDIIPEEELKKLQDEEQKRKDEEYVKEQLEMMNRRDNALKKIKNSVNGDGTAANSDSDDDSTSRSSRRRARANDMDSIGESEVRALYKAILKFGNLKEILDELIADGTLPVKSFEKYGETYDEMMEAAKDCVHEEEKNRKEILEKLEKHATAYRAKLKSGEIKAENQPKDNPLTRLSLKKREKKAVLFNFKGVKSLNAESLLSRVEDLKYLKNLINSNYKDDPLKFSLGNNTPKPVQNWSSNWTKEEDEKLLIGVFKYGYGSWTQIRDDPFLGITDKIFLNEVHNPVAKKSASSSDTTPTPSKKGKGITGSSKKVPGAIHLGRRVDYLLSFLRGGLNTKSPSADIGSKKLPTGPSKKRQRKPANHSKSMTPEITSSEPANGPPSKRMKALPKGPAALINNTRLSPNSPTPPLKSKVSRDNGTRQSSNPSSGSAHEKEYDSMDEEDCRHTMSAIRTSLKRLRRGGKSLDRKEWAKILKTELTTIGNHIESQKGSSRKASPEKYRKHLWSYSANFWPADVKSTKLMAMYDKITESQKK

Sequence of Protein translocase subunit SecA (Escherichia coli (strain K12)) (P10408 whole entry): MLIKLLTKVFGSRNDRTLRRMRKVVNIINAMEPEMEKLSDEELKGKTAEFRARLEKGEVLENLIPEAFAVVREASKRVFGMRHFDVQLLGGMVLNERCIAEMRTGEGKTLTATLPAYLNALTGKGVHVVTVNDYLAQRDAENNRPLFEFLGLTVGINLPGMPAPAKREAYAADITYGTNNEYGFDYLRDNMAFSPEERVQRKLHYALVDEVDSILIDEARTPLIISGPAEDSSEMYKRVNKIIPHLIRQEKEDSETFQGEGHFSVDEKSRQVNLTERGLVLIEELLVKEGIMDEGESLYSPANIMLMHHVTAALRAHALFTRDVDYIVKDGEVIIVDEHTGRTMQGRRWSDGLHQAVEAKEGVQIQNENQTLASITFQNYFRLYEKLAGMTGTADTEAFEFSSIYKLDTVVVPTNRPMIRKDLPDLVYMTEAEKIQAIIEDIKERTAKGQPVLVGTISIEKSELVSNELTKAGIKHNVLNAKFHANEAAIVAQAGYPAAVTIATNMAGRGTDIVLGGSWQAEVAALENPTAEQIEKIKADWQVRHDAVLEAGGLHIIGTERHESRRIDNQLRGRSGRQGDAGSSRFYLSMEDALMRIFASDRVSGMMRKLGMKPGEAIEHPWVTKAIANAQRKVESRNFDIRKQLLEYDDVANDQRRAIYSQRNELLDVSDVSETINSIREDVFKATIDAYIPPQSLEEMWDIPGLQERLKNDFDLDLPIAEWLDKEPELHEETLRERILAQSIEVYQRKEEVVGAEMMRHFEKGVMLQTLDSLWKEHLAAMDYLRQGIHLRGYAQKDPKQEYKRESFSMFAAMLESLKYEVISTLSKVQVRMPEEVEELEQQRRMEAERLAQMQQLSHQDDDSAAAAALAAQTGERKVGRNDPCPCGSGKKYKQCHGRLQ
Sequence of Sialic acid-binding Ig-like lectin 9 (Homo sapiens) (Q9Y336 whole entry): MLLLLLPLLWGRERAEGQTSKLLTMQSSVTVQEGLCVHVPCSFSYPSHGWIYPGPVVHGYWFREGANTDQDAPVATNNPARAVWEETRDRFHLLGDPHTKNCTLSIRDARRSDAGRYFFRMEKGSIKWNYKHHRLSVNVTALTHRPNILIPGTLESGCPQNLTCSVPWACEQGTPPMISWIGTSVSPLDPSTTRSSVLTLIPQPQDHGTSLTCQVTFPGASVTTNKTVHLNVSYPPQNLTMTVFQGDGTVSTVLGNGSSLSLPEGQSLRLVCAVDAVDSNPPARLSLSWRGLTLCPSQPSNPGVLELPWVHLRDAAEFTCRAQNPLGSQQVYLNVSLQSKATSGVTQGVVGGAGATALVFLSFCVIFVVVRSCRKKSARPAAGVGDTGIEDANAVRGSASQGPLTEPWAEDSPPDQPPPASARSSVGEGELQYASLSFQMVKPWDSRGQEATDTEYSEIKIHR

SMILES | Percent Effect [1] [%] | Percent Effect [2] [%] | Percent Effect [3] [%] | Percent Effect [4] [%] | Percent Effect (Trypanosoma cruzi) [%] | Percent Effect [5] [%] | Percent Effect [6] [%] | Percent Effect (Homo sapiens) [%] | Percent Effect [7] [%] | Percent Effect [8] [%] | Percent Effect [9] [%]
CCOc1ccccc1OC1CCN(C(=O)c2ccc(=O)[nH]n2)CC1 | -2.99 | 13.2 | 2.58 | 7.38 | 3.76 | 2.3 | 12.9 | 6.53 | 5.39 | 19.5 | -2.32
COC(=O)CCN1CCCC1c1ccccc1Cl (stereo not given) | -3.1 | -2.67 | -1.16 | 1.78 | 2.04 | -1.56 | 5.41 | 1.88 | 3.83 | 6.17 | -0.731
O=C1CC(c2ccccc2)C2(CCN(CC3CC3)CC2)N1 (stereo not given) | -1.75 | 10.7 | 3.12 | -1.87 | 5.02 | -55 | 9.23 | 0.446 | 5.21 | 20 | -5.25
CCOC(=O)C1CCCN(c2ccc(-c3nc(C)no3)cn2)C1 (stereo not given) | -4.99 | 8 | -4.16 | 19.1 | 5.36 | 6.25 | 0 | 1.88 | 3.83 | 11.1 | -6.07
CCc1nc(CN(C)C2CCN(CCn3cc(C#N)cn3)C2)no1 (stereo not given) | 1.6 | 13.5 | -2.36 | -1.05 | -7.64 | -13.6 | 17.5 | 23.4 | 4.43 | 6.17 | -5.98
CC(C)Oc1ccccc1C1CC(=O)Nc2c1cnn2C (stereo not given) | -2.1 | -15.8 | 7.56 | 5.91 | -3.21 | -7.1 | 15.6 | 15.6 | -2.13 | 2.6 | -0.488
CCc1nnc(CN(C)c2nc(C(C)C)nc3c2cnn3C)o1 | 3.23 | 4.17 | 6.88 | -0.661 | -3.6 | 2.21 | 16.8 | -1.37 | -2.1 | 2.56 | 1.23
COCCc1noc(CN2CCc3nn(C(C)C)c(=O)cc3C2)n1 | -3.44 | 18.4 | -7.36 | -6.23 | -4.58 | 0.719 | 6.18 | 6.48 | 5.42 | 11.1 | -11.2
O=c1nc(SCc2cccnc2)c2c(n1CCO)CCC2 | -1.99 | 13.7 | -3.57 | 7.9 | 0.588 | 5 | 15.8 | 16.7 | 6.45 | 15 | -7.2
CCc1nnc(CN2CCN(C(=O)c3cc4ccccc4[nH]3)CC2)o1 | -3 | -2.6 | 2.79 | 2.32 | 8.91 | -1.47 | 2.83 | -20 | 1.91 | 2.35 | -14.7
Cc1cc(C(=O)N2CCCC2c2nnc3n2CCCCC3)no1 (stereo not given) | -2.02 | 6.94 | -6.41 | -2.93 | 0.291 | 2.21 | 21.1 | -18.8 | 6.32 | 12.8 | -5.42
CN(Cc1nccn1CC(F)(F)F)C(=O)c1ccc(F)c(F)c1 | -4.78 | 5.26 | 7.84 | 5.27 | -1.46 | 0 | 10.4 | 4.07 | 4.25 | 13 | 26.9
COCCN1CCc2cc(C(=O)N(C)C)c(NC(C)C)nc2CC1 | -0.676 | 8.11 | -3.33 | -5.3 | -2.25 | 0.248 | 0.429 | -3.78 | -10.8 | 3.7 | -3.16
CC(=O)NCC1CCN(C(=O)c2csc(-c3ccc(C)cc3C)n2)CC1 | -3.29 | 13.5 | 1.21 | 1.58 | 1.58 | 0.554 | 4.49 | 35.7 | 7.92 | 23.2 | 0.867
COc1cccc(S(=O)(=O)CCN2CCCN(C(C)=O)CC2)c1 | -0.358 | 5.33 | -1.44 | 13.1 | 6.13 | 24 | 1.22 | 18.5 | 1.64 | 6.17 | -15.8
CC(C)C(C(=O)N1CCN(Cc2ccncc2)CC1)n1cncn1 (stereo not given) | -4.08 | 7.79 | 4.2 | 5.43 | 0.0983 | -11 | 3.83 | -1.24 | 3.23 | 11.1 | 2.61
O=C(Nc1cnn(CCN2CCOCC2)c1)c1ccccc1O | -4.19 | 26.3 | -17.4 | 2.22 | 3.57 | 4.6 | 16.9 | -2.35 | 6.37 | 19.5 | -12.5
COc1cc(CCC(=O)NCC2CCCN2C)ccc1OCC(F)(F)F (stereo not given) | -2.12 | 7.89 | -14 | 4.13 | -0.0934 | -2.88 | 11.4 | 14.2 | 5.42 | 16.1 | -7.41
CC(O)CN1CCN(C(=O)c2cnn(-c3ccccc3F)c2)CC1 (stereo not given) | -6 | 13.3 | -6.53 | 24.2 | 5.75 | 15.6 | 9.59 | 10.4 | -0.546 | 8.64 | -7.25
Cn1c(CN2CCOCC2)nnc1C1CCN(C(=O)C2CCCC2)CC1 | 0.739 | 13.5 | 1.53 | 14.3 | 3.09 | 0.476 | 20.9 | 2.19 | 5.82 | 19.5 | -4.58
